Compounds without any hit were thinned out: in the full panel of roughly 83,000, 20% have a hit.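 In brief: 96-well plates, 48 h treatment, single concentration, percent growth endpoint.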 Calls of active or inactive are those of the source. The calls were made as follows: active = growth percent below 10; inactive = the rest.
Legend:
Experiment in all cases: NCI-60 one-dose screen, 48 h (100 = growth as untreated, 0 = no growth, -100 = all killed)
[1] = test system: T-47D breast; conditions: 10 µM
[2] = test system: BT-549 breast; conditions: 10 µM unless noted
[3] = test system: MDA-MB-435 melanoma; conditions: 10 µM unless noted
[4] = test system: SW-620 colon; conditions: 10 µM unless noted
[5] = test system: MCF7 breast; conditions: 10 µM unless noted
[6] = test system: HCT-116 colon; conditions: 10 µM unless noted
[7] = test system: HCC-2998 colon; conditions: 10 µM unless noted
[8] = test system: KM12 colon; conditions: 10 µM unless noted

Measured: growth

COc1cc2nc(N3CCC[C@H](NC4=CC(=O)c5ccccc5C4=O)C3)nc(N)c2cc1OC
inactive: [2] 105% | [7] 92.9%
active: [1] -56.2% | [3] -96.1% | [4] -45.1% | [5] -77.3% | [6] -85.3% | [8] -39.2%

Clc1ccc2c(c1)C[C@H]1C[C@@H](c3cccs3)N2O1
inactive: [1] 97.1% | [2] 105% | [3] 95.9% | [4] 99.1% | [5] 105% | [6] 105% | [7] 99.8% | [8] 104%

Oc1ccc(Cl)cc1CNc1nc2ccccc2[nH]1
active: [3] -67.3% | [4] -48.6%
inactive: [1] 96% | [2] 58.4% | [5] 18% | [6] 12.3% | [7] 59.3% | [8] 13.2%

Nc1ccccc1-c1n[nH]c(=O)[nH]c1=O
inactive: [1] 114% | [2] 111% | [3] 100% | [4] 101% | [5] 102% | [6] 93.3% | [7] 101% | [8] 107%

Cc1nn(-c2ccccc2)c2nc3nc4c(c(N)c3c(-c3ccc(Cl)cc3)c12)CCC4
inactive: [1] 102% | [2] 114% | [3] 95.1% | [4] 50.8% | [5] 87.5% | [6] 58.2% | [7] 109% | [8] 96.6%

FC(F)(F)c1ccc2c(c1)n1cnnc1c1nncn21
inactive: [1] 102% | [2] 103% | [3] 112% | [4] 108% | [5] 98.2% | [6] 105% | [7] 108% | [8] 110%

CCC(C)[C@H]1O[C@]2(CC[C@@H]1C)C[C@@H]1C[C@@H](C/C=C(\C)[C@@H](OC3C[C@H](OC)C(O[C@H]4C[C@H](OC)[C@@H](O)[C@H](C)O4)[C@H](C)O3)[C@@H](C)/C=C/C=C3\CO[C@@H]4[C@H](O)C(C)=C[C@@H](C(=O)O1)[C@]34O)O2 (stereo partly specified)
inactive: [1] 18.1% | [4] 18.5%
active: [2] -26.3% | [3] 3.2% | [5] 6.74% | [6] -89.2% | [7] -82.3% | [8] -11.8%

c1ccc(-c2nc(N3CCOCC3)c3c4c(sc3n2)CCCCCC4)nc1
active: [5] 3.9%
inactive: [1] 17.8% | [2] 58.3% | [3] 61.9% | [4] 86.9% | [6] 27.7% | [7] 72.7% | [8] 44.7%

O=C(Nc1ccc(Cl)c(Cl)c1)NC(CO)(CO)CO
inactive: [1] 96% | [2] 93.8% | [3] 95.8% | [4] 101% | [5] 97.4% | [6] 101% | [7] 102% | [8] 97.7%

COc1cc2oc(-c3ccc(O)cc3)cc(=O)c2c(O)c1I
inactive: [1] 93.1% | [2] 96.2% | [3] 101% | [4] 109% | [5] 79% | [6] 104% | [7] 105% | [8] 96.5%

O=C1C=CC(=O)N1CCCCCCCCCCN1C(=O)C=CC1=O
active: [4] 4.62%
inactive: [1] 77.9% | [2] 101% | [3] 68.6% | [5] 82.7% | [6] 32.9% | [7] 90.7% | [8] 86.2%

CC(C)(C)[Si](C)(C)OC1[C@@H](COC(N)=O)O[C@@H](n2cnc3c(N)ncnc32)[C@H]1O[Si](C)(C)C(C)(C)C (stereo partly specified)
inactive: [1] 84.4% | [2] 106% | [3] 74.6% | [4] 100% | [5] 78.6% | [6] 90.1% | [7] 107% | [8] 76%

Cc1ccc(C2SCC(=O)N2NC(=O)c2[nH]c3ccc(F)cc3c2-c2ccccc2)cc1 (stereo unspecified)
inactive: [1] 91.3% | [2] 93.2% | [3] 96.3% | [4] 102% | [5] 93.1% | [6] 80.1% | [7] 70.2% | [8] 96.1%

COc1ccccc1/C=C/C(=O)/C=C/c1ccccc1O
active: [1] -37.2% | [2] -34.1% | [3] -36.3% | [4] -80.3% | [5] -18.6% | [6] -93.2% | [7] 4.04% | [8] -93.9%

COc1ccc(OC2=CC(=O)c3ccc(C)nc3C2=O)cc1
inactive: [1] 79.9% | [2] 90.7% | [3] 83% | [4] 94.9% | [5] 72.4% | [6] 74.3% | [7] 102% | [8] 81.3%

Cc1nn(CC(=O)O)c2c1C(=O)CC(C)(C)C2
inactive: [1] 104% | [2] 104% | [3] 106% | [4] 117% | [5] 102% | [6] 92.3% | [7] 98.9% | [8] 109%

COc1ccc(-n2ncc3c4nc(OC)c(S(=O)(=O)c5ccccc5)cc4ccc32)cc1
inactive: [1] 57% | [2] 53.1% | [3] 83.3% | [4] 90% | [5] 87.9% | [6] 59.7% | [7] 96.7% | [8] 90.2%

CC1=CN2C(=NC3=C(CCCC/C3=C\c3ccccc3)C2c2ccccc2)S1 (stereo unspecified)
inactive: [1] 91% | [2] 108% | [3] 99.6% | [4] 103% | [5] 94.6% | [6] 97.6% | [7] 103% | [8] 100%

C=CC(=O)N1CC2(CCC(n3nc(-c4ccc(Oc5ccccc5)cc4)c4c(N)ncnc43)CC2)C1
inactive: [1] 14.6%
active: [2] -69.3% | [3] -81.1% | [4] 0.371% | [5] 1.86% | [6] -82.7% | [7] -77.8% | [8] -29.1%

Cc1c(NCC(=O)Nc2nc3ccccc3[nH]2)c(=O)n(-c2ccccc2)n1C
inactive: [1] 97.8% | [2] 110% | [3] 103% | [4] 103% | [5] 89.4% | [6] 101% | [7] 114% | [8] 112%

Cc1cc(=O)c2c(C)ccc(C)c2[nH]1
inactive: [1] 96.1% | [2] 123% | [3] 104% | [4] 104% | [5] 93.5% | [6] 96.3% | [7] 91.2% | [8] 130%

CN1CCN(C(=O)OCCOCCOC(=O)N2CCN(C)CC2)CC1
inactive: [1] 109% | [2] 98.7% | [3] 98.9% | [4] 117% | [5] 102% | [6] 94.8% | [7] 98.4% | [8] 104%

CCOC(=O)C(CC(c1ccccc1)N1CCCCC1)[N+](=O)[O-] (stereo unspecified)
inactive: [1] 59.1% | [2] 94.8% | [3] 93.7% | [4] 84.9% | [5] 63.3% | [6] 54.8% | [7] 108% | [8] 37.8%

CCN(C(=O)c1ccc2c3c(cccc13)C=C2)c1ccccc1
inactive: [1] 96% | [2] 107% | [3] 90.9% | [4] 111% | [5] 109% | [6] 97.8% | [7] 123% | [8] 118%

N#Cc1ccc(C(F)(F)F)nc1N1CCC(C(=O)Nc2ccc(Cl)cc2)CC1
inactive: [1] 64.7% | [2] 70.8% | [3] 67.5% | [4] 75.4% | [5] 60% | [6] 41.3% | [7] 68.7% | [8] 91%

O=c1ccc2ccccc2o1
inactive: [1] 116% | [2] 87.1% | [3] 102% | [4] 105% | [5] 98.3% | [6] 104% | [7] 106% | [8] 99.1%

COc1nc2c(cc1S(=O)(=O)c1ccccc1)CCc1c-2cnn1-c1cccc(Cl)c1
inactive: [1] 59.6% | [2] 80.8% | [3] 63% | [4] 93.7% | [5] 87.5% | [6] 62.9% | [7] 101% | [8] 85.4%

O=[N+]([O-])c1cc2c(cc1Br)C1C(C3C2C(Cl)(Cl)C(Cl)=C(Cl)C3(Cl)Cl)C(Cl)(Cl)C(Cl)=C(Cl)C1(Cl)Cl (stereo unspecified)
inactive: [1] 90.8% | [2] 93.1% | [3] 103% | [4] 115% | [5] 91.5% | [6] 89.7% | [7] 93.4% | [8] 106%

Cc1cc(NS(=O)(=O)c2ccc(NC(=O)COc3ccc(-c4cc5ccccc5[nH]4)cc3)cc2)no1
active: [1] -19.8% | [3] -11.9% | [5] 1.1% | [6] 2.8% | [7] -1.25%
inactive: [2] 11.9% | [4] 15.9% | [8] 10.3%

O=C1/C(=C/c2ccc(Oc3ccccc3)cc2)N=C(c2ccccc2)N1CCc1cccs1
inactive: [1] 83.9% | [2] 74.9% | [3] 89.7% | [4] 80.1% | [5] 81.8% | [6] 57.1% | [7] 96.6% | [8] 97.6%

COc1ccc(Cn2c(Br)c3c(c2-c2cc(OC)c(OC)c(OC)c2)CCc2sc(N)nc2-3)cc1
active: [3] -40.1% | [6] 6.12%
inactive: [1] 59.7% | [2] 44.2% | [4] 19% | [5] 10.1% | [7] 12.4% | [8] 27.2%

CC(C)(C)[Si](C)(C)OC1[C@@H](COC(=O)NC(=O)CCl)O[C@@H](n2cnc3c(N)ncnc32)[C@H]1O[Si](C)(C)C(C)(C)C (stereo partly specified)
inactive: [1] 76.3% | [5] 10.6% | [6] 11.2% | [7] 56% | [8] 19.9%
active: [2] -17.9% | [3] -28.2% | [4] -21.8%

— PubChem BioAssay (NCI)
